# According to PubChem BioAssay AID2330 (Broad Institute, 2010):
# Screen size: about 37,000 compounds; about 2,800 (7.6%) were called active. Inconclusive results (about 1%) are left out. This is one part of a sample in which actives are shown more often than they occur. Rule as the data show it: active = inhibition above about 80%; inconclusive = no clear call, values can overlap the other calls; inactive = below that.
# Assay: NOMO-1 AML cell viability reduction, primary screen, STK33 inhibitor project, CellTiter-Glo luminescence (AID 2330)
# Conditions: NOMO-1 AML viability, 72 h, hits give high values, concentration not given here
row,SMILES,inhibition
1,COc1ccc(NC(=O)Nc2ccc3c(c2)C(=O)N([C@H](C)CO)C[C@H](C)[C@@H](CN(C)C(=O)Nc2ccc4c(c2)OCO4)O3)cc1,14.3% (inactive)
2,COc1cc(C2c3c(cc(OC)c(O)c3OC)CC(CO[C@@H]3O[C@H](CO)[C@@H](O)[C@H](O)[C@H]3O)C2CO)cc(OC)c1O (stereo not given in full),-1.41% (inactive)
3,Cc1ccc(S(=O)(=O)Nc2ccc3c(c2)CC(=O)N([C@@H](C)CO)C[C@H](C)[C@H](CN(C)Cc2ccccc2)O3)cc1,26% (inactive)
4,CCCn1c2ccccc2c2nnc(SCC(=O)Nc3cccc4ccccc34)nc21,9.77% (inactive)
5,CCc1cc(C(=O)OC)c(NC(=S)Nc2ccc(OC)cc2[N+](=O)[O-])s1,22.2% (inactive)
6,COc1cc(C(C)=O)ccc1OCC(O)Cn1nc(C)cc1C (stereo not given),10.2% (inactive)
7,Cc1c(CCC(=O)O)c(=O)oc2cc(OCc3ccc(Br)cc3)ccc12,19.3% (inactive)
8,O=C(CSc1ncnc2sc3c(c12)CCCC3)Nc1ccc(F)c(Cl)c1,-1.63% (inactive)
9,Cc1ccc(S(=O)(=O)Nc2ccc3c(c2)C(=O)N([C@H](C)CO)C[C@H](C)[C@H](CN(C)Cc2ccc(Cl)c(Cl)c2)O3)cc1,91% (active)
10,C[C@@H]1CN([C@@H](C)CO)C(=O)c2cc(NC(=O)Nc3cccc4ccccc34)ccc2O[C@@H]1CN(C)Cc1ccc(-c2ccccc2)cc1,109% (active)
11,Cc1ccc(-n2nnnc2-c2cnn(-c3ccccc3)c2C)cc1,29.6% (inactive)
12,COC(=O)c1ccccc1NC(=O)CNS(=O)(=O)c1cc(Cl)ccc1Cl,-6.45% (inactive)
13,COc1ccc(CN(C)C[C@H]2Oc3c(NC(=O)C4CCCCC4)cccc3C(=O)N([C@@H](C)CO)C[C@@H]2C)cc1,15.7% (inactive)
14,O=C(CC(C(=O)O)N1CCNCC1)Nc1cccc(Cl)c1 (stereo not given),9.13% (inactive)
15,COc1ccc(S(=O)(=O)Nc2ccc3c(c2)C(=O)N([C@@H](C)CO)C[C@H](C)[C@@H](CN(C)Cc2ccc(C(F)(F)F)cc2)O3)cc1,33.8% (inactive)
16,Cc1ccnc(N)c1,6.37% (inactive)
17,Oc1c(Cl)cc(Cl)cc1C1Nc2cc(C(F)(F)F)ccc2-n2cccc21 (stereo not given),114% (active)
18,COc1ccc(S(=O)(=O)Nc2ccc3c(c2)C(=O)N([C@@H](C)CO)C[C@H](C)[C@H](CN(C)Cc2ccc(C(F)(F)F)cc2)O3)cc1,50.5% (inactive)
19,C[C@@H]1CN([C@@H](C)CO)C(=O)c2cccc(NC(=O)c3ccc(-c4nccs4)cc3)c2O[C@H]1CN(C)C(=O)Nc1ccccc1,-9.67% (inactive)
20,Cc1ccc([N+](=O)[O-])cc1N(CC(=O)Nc1ccc(Cl)c(C(F)(F)F)c1)S(C)(=O)=O,67.2% (inactive)

row,SMILES,inhibition
1,Nc1nnc(SCC(=O)Nc2ccc(F)c(Cl)c2)s1,10% (inactive)
2,CCN(CC)C(=O)c1ccc(O)c(OC)c1,-13.3% (inactive)
3,C[C@H]1CN([C@@H](C)CO)C(=O)c2cccc(NC(=O)C3CCCCC3)c2O[C@H]1CN(C)Cc1ccc(C(F)(F)F)cc1,45.9% (inactive)
4,C[C@H](CO)N1C[C@H](C)[C@H](CN(C)Cc2ccc(C(F)(F)F)cc2)Oc2ccc(NS(=O)(=O)c3ccc(Cl)cc3)cc2C1=O,58.5% (inactive)
5,C[C@@H]1CN([C@@H](C)CO)C(=O)c2cccc(NC(=O)c3cnccn3)c2O[C@H]1CN(C)Cc1ccc(C(=O)O)cc1,-15.7% (inactive)
6,C[C@@H]1CN([C@@H](C)CO)C(=O)c2cc(NC(=O)Cc3ccccc3)ccc2O[C@@H]1CN(C)Cc1ccc(Oc2ccccc2)cc1,112% (active)
7,C[C@H]1CN([C@@H](C)CO)C(=O)Cc2cc(NC(=O)Nc3cccc4ccccc34)ccc2O[C@H]1CN(C)CC1CC1,26.7% (inactive)
8,C[C@H]1CN([C@@H](C)CO)C(=O)c2cc(NC(=O)Nc3ccc4c(c3)OCO4)ccc2O[C@@H]1CN(C)CC1CCCCC1,31.9% (inactive)
9,C[C@H](CO)N1C[C@H](C)[C@@H](CN(C)C(=O)Nc2ccccc2)Oc2ccc(N(C)C)cc2C1=O,14.4% (inactive)
10,Cc1cc(C(=O)Nc2cccc3c2O[C@@H](CN(C)Cc2ccc(C(=O)Nc4ccccc4N)cc2)[C@H](C)CN([C@@H](C)CO)C3=O)n(C)n1,89.1% (active)
11,O=C(c1cc([N+](=O)[O-])ccc1NCc1cccnc1)N1CCOCC1,-0.79% (inactive)
12,C[C@H](CO)N1C[C@H](C)[C@H](CN(C)C(=O)NC2CCCCC2)Oc2ccc(NC(=O)c3ccncc3)cc2CC1=O,-3.17% (inactive)
13,CC[C@H]1CN2CCc3cc(OC)c(OC)cc3[C@@H]2C[C@@H]1C[C@H]1NCCc2cc(OC)c(OC)cc21,144% (active)
14,C[C@@H]1CN([C@@H](C)CO)C(=O)c2cc(NC(=O)Nc3ccc4c(c3)OCO4)ccc2O[C@@H]1CN(C)Cc1ccc(Oc2ccccc2)cc1,66% (inactive)
15,C[C@@H]1CN([C@H](C)CO)C(=O)c2cccc(NC(=O)NC3CCCCC3)c2O[C@H]1CN(C)Cc1ccc(C(F)(F)F)cc1,101% (active)
16,O=C1C2=C(Nc3ccccc3S(=O)(=O)C2c2ccc(Cl)cc2)c2ccccc21 (stereo not given),121% (active)
17,COC(=O)C1=CO[C@@H](O[C@@H]2O[C@H](CO)[C@@H](O)[C@H](O)[C@H]2O)[C@@H]2[C@@](C)(O)[C@@H](OC(=O)/C=C/c3ccc(OC)c(OC)c3)C[C@]12O,11.5% (inactive)
18,C[C@@H]1CN([C@H](C)CO)C(=O)Cc2cc(NC(=O)CCCN(C)C)ccc2O[C@@H]1CN(C)Cc1ccc(Oc2ccccc2)cc1,19.5% (inactive)
19,C[C@H]1CN([C@@H](C)CO)C(=O)Cc2cc(NC(=O)Cc3cn(C)c4ccccc34)ccc2O[C@H]1CN(C)Cc1ccccc1,7.92% (inactive)
20,O=C(CSc1nc(O)cc(=O)n1-c1ccccc1F)Nc1ccc(Cl)cc1Cl,9.63% (inactive)

row,SMILES,inhibition
1,C[C@@H]1CN([C@H](C)CO)C(=O)c2cc(NC(=O)Nc3ccc4c(c3)OCO4)ccc2O[C@@H]1CN(C)C(=O)Nc1ccc(F)cc1,33.1% (inactive)
2,Cc1ccc(NC(=O)C2C3C=CC(C3)C2C(=O)O)cc1 (stereo not given),-5.27% (inactive)
3,C[C@H]1CN([C@@H](C)CO)C(=O)Cc2cc(NC(=O)C3CCCCC3)ccc2O[C@H]1CN(C)C(=O)Nc1ccc(C(F)(F)F)cc1,11.2% (inactive)
4,O=C(c1ccc(Cl)cc1)n1c(=O)oc2cc(Cl)ccc21,132% (active)
5,COC(=O)c1cc(NC(=O)Cc2ccccc2[N+](=O)[O-])ccc1Cl,62.9% (inactive)
6,COc1ccc(-c2cc(C(F)(F)F)n3nc(C(=O)NCCCN4CCOCC4)cc3n2)cc1OC,2.66% (inactive)
7,C[C@H](CO)N1C[C@H](C)[C@@H](CN(C)Cc2ccccc2)Oc2c(NC(=O)CCCCCC(=O)Nc3ccccc3N)cccc2C1=O,126% (active)
8,C[C@@H]1CN([C@H](C)CO)C(=O)Cc2cc(NS(C)(=O)=O)ccc2O[C@@H]1CN(C)C(=O)Nc1ccc2c(c1)OCO2,-3.88% (inactive)
9,C[C@@H]1CN([C@H](C)CO)C(=O)c2cc(NC(=O)Nc3ccc(F)cc3)ccc2O[C@@H]1CN(C)Cc1ccc(Cl)c(Cl)c1,62.8% (inactive)
10,COc1ccc(CN(C)C[C@H]2Oc3c(NC(=O)Nc4ccccc4)cccc3C(=O)N([C@@H](C)CO)C[C@@H]2C)cc1,56.6% (inactive)
11,C[C@H]1CN([C@@H](C)CO)C(=O)c2cccc(NC(=O)Nc3ccc(C(F)(F)F)cc3)c2O[C@H]1CN(C)S(=O)(=O)c1ccccc1,54.4% (inactive)
12,C[C@@H]1CN([C@H](C)CO)C(=O)c2cc(NS(=O)(=O)c3cccs3)ccc2O[C@H]1CN(C)Cc1ccncc1,-4.5% (inactive)
13,C[C@H](CO)N1C[C@H](C)[C@H](CN(C)S(=O)(=O)c2ccccc2)Oc2c(NC(=O)CCCCCC(=O)Nc3ccccc3N)cccc2C1=O,68.1% (inactive)
14,O=C(CSc1nnc2ccc3ccccc3n12)Nc1ccc2c(c1)OCCO2,12.1% (inactive)
15,C[C@@H]1CN([C@H](C)CO)C(=O)Cc2cc(NC(=O)c3ccncc3)ccc2O[C@H]1CN(C)Cc1ccc(-c2ccccc2)cc1,111% (active)
16,C[C@H](CO)N1C[C@H](C)[C@H](CN(C)CC2CCCCC2)Oc2ccc(NC(=O)CCCCCC(=O)Nc3ccccc3N)cc2CC1=O,141% (active)
17,C[C@@H]1CN([C@@H](C)CO)C(=O)Cc2cc(NC(=O)Cn3cnnn3)ccc2O[C@@H]1CN(C)S(=O)(=O)c1cn(C)cn1,-10.4% (inactive)
18,Cc1noc(C)c1S(=O)(=O)Nc1ccc2c(c1)C(=O)N([C@@H](C)CO)C[C@@H](C)[C@H](CN(C)Cc1ccc(-c3ccccc3)cc1)O2,20.3% (inactive)
19,O=[N+]([O-])c1cccc(NC(=S)Nc2nn(Cc3ccc(Cl)cc3Cl)cc2Cl)c1,111% (active)
20,COc1ccc(-c2nnc(SCC(=O)O)n2-c2ccccc2)cc1OC,-16.5% (inactive)
